PubChem BioAssay
For part of these data: Entries with a potency or affinity are not part of this list. Active and inactive are the calls of the source. Unless noted, the limit is not given here; nearly all actives have IC50 up to about 0.98 µM.

Tested on: not listed separately
Experiment: inhibition of 3D7 malaria parasite growth – strain 3D7 (AID 2306; call rule not given here;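 also: 0% = DMSO wells and 100% = chloroquine plus artemisinin control wells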)
Conditions: P. falciparum 3D7 erythrocytic growth, LDH absorbance, 72 h; at 2 µM; active compounds read high
In the case of `O=C(Nc1ccc(Cl)cc1)c1ccc(CN2CCCN(CC3CCCCC3)CC2)cc1`, the growth inhibition is reported as 92% (active). With `CCCc1cc(OC)c(CC2c3cccc(O)c3CCN2C)cc1OC` (stereo not given) the growth inhibition was 100% (active). For `CCC1CCCCN1S(=O)(=O)c1ccc(OC)c(N2CCN(C(=O)C(Cl)(Cl)Cl)CC2)c1` (stereo not given), the growth inhibition was 89% (active). For `Cc1cnc(Nc2cccc(CCN3CCOCC3)c2)nc1NC(C)C`, the growth inhibition was 97% (active).

Target: Calcium-dependent protein kinase 1 (Plasmodium falciparum (isolate 3D7)) (UniProt P62344)
Sequence (P62344 whole entry, looked up): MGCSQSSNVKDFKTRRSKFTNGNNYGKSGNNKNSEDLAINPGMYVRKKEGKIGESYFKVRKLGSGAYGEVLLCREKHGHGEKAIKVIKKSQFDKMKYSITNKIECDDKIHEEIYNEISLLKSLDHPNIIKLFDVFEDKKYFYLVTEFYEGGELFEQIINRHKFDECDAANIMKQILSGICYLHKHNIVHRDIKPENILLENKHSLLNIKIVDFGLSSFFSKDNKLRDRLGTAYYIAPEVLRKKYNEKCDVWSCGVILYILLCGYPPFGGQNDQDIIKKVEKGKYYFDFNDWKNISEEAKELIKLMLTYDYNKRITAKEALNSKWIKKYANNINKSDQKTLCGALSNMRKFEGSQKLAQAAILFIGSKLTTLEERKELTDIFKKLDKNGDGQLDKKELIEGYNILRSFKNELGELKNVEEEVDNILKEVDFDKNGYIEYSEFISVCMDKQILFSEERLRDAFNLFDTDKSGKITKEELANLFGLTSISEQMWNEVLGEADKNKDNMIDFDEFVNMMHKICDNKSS
Experiment: PfCDPK1 kinase inhibitors, biochemical, TCAMS library (AID 1159585);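 also: inhibitors leave more ATP so luminescence rises with inhibition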
Conditions: recombinant PfCDPK1, Kinase-Glo ATP depletion luminescence
In the case of `CCc1nc2c(cnn2CC)c(NC2CCOCC2)c1CNC(=O)c1ccoc1C`, the outcome is reported as “inactive”. With `CCOC(=O)c1cc(C(=O)NCCCCN2CCC(c3ccc(CC)cc3OCC)CC2)ccc1-c1ccc(C(F)(F)F)cc1` the outcome was “inactive”. With `Cn1cnc2c(SCc3ccc(OCc4ccccc4)cc3)ncnc21` the outcome was “inactive”. In the case of `COc1ccc(/C=C/C(=O)Nc2ccc(-c3ccncc3)cc2)cc1CCCN(C)C`, the outcome is reported as “inactive”. For `C/C=C/COc1ccc2ccccc2c1CNCCCCCCCCNCc1c(OC/C=C/C)ccc2ccccc12`, the outcome was “inactive”. With `N=c1c(C(=O)NCc2ccccc2)cc2c(=O)n3ccccc3nc2n1CCc1ccccc1` the outcome was “inactive”. With `CCOc1ccc2nc(C)cc(NN=Cc3cccc(F)c3)c2c1` the outcome was “inactive”. With `Nc1nc2ncn(COC(COCc3ccccc3)COCc3ccccc3)c2c(=O)[nH]1` (tested in a mixture with another compound) the outcome was “inactive”. For `N#Cc1cccc(NC(=O)c2cccc(S(=O)(=O)NC3CCN(CC4CCCCC4)C3)c2)c1` (stereo not given), the outcome was “inactive”. In the case of `O=C(COc1ccccc1)N(Cc1ccc(-c2ccc(CNC3Cc4ccccc4C3)cc2)cc1)C1CCNCC1`, the outcome is reported as “inactive”. In the case of `Cc1ccccc1CNc1noc(-c2sccc2Br)n1`, the outcome is reported as “inactive”.
